NFkB transloc pot – enhances IL-1B driven NFkB nuclear translocation; 94,000 compounds, 0.3% hits; activation, % at 2 µM; HUVEC IL-1B NFkB p65 nuclear translocation imaging;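 active means activation above 40%, about the mean plus 3 SD, also judged a hit on visual image review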;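 further: percent activation is computed from the nuclear over cytoplasmic p65 intensity ratio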
Pyk2 oligo antag – antagonists of human Pyk2 oligomerization. 99,000 compounds, 0.83% hits. z-score (the deposit names both 25 µM and 10 µM). Q293 cells, Pyk2 FERM NanoBiT luminescence; active compounds read low. Q14289;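 active means Z-score of -3 or lower, scaled per plate to the spread of control and sample wells; inactive means z-score above -3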;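 further: negative z-score means lost luminescence so less FERM oligomerization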
Target sequence (Q14289 whole entry, looked up): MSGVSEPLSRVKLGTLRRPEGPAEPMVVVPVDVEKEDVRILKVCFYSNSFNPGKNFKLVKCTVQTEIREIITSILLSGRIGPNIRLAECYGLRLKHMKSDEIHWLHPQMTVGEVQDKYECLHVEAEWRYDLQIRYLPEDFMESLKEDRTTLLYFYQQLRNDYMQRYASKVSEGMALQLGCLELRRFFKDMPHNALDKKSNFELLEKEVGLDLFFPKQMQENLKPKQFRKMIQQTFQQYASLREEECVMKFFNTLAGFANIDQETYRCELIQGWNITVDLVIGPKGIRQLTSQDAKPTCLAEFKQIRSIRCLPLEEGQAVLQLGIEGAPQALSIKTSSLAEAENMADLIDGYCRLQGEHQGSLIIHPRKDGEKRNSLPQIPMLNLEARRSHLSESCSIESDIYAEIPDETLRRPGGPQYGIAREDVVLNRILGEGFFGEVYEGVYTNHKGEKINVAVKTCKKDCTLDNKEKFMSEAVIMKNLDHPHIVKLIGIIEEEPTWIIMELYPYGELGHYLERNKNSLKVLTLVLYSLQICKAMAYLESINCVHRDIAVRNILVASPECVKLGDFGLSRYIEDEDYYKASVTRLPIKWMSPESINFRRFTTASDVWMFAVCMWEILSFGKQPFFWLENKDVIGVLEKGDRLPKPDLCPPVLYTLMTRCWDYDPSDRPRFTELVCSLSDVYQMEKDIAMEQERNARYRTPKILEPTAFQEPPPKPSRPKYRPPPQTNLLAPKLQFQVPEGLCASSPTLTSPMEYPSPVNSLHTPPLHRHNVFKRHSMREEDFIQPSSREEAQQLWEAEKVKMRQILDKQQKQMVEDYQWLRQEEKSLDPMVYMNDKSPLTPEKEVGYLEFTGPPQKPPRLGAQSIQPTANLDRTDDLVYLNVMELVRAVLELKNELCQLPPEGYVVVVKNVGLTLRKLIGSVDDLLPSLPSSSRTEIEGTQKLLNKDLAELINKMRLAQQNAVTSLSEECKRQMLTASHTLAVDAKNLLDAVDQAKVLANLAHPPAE
Phagocyt inh – macrophage phagocytosis inhibition; J774A.1 macrophage IgG-bead phagocytosis, imaging; inhibition, % at 5 µM; 110,000 compounds, 0.07% hits;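 active means inhibition above the mean of the plate negative controls plus 5 SD, cut at about 13% in these data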;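 further: phagocytic index as fraction of beads internalized from green versus red external bead signal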
NFkB transloc inh – blocks IL-1B driven NFkB nuclear translocation in HUVEC cells | inhibition, % at 2 µM | 94,000 compounds, 0.43% hits | HUVEC IL-1B NFkB p65 nuclear translocation imaging;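 active means inhibition above about 30% together with a positive call from visual inspection of the well image, limit read from the data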;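 further: nuclear over cytoplasmic p65 intensity ratio measured by imaging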
HUVEC tox IL1B – toxic to HUVEC cells under IL-1B stimulation; 94,000 compounds, 0.41% hits; HUVEC cell count loss, Hoechst imaging, IL-1B stimulated; cell count reduction, % at 2 µM;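 active means cell count reduction more than 3 SD above the screen-wide mean, cut at about 70% in these data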
A number is an active result; – = inactive; · = no result given. Sampled rows, rich in hits. Any-hit rate of the full collection: about 1.4%.

SMILES	NFkB transloc pot	Pyk2 oligo antag	Phagocyt inh	NFkB transloc inh	HUVEC tox IL1B
O=C(c1ccco1)N1CCN(c2nc(C3CC3)nc3sc4c(c23)CCCC4)CC1	–	–	–	–	–
O=C(c1ccc(O)cc1)c1ccc(Cl)cc1	–	–	·	–	–
Cc1ccc(Cn2nnc(C(=O)Nc3cc(C)ccc3C)c2N)cc1	–	–	·	–	–
O=C(NC1CCCC1)C1C2C=CC(C2)C1C(=O)N1CCOCC1 (stereo not drawn)	–	–	–	–	82.9
Cc1ccc(NC(=O)COC(=O)c2csc3c2CCC(C)C3)cc1S(=O)(=O)N1CCCCC1 (stereo not drawn)	·	–	–	·	·
COc1ccccc1C1C(C(=O)NCc2ccccc2)=C(C)Nc2ncnn21 (stereo not drawn)	·	–	–	·	·
O=C(NC1CC1)c1c[nH]c2ccc(S(=O)(=O)Nc3cccc(C(F)(F)F)c3)cc2c1=O	–	–	·	–	91
O=C(NCc1ccco1)C(c1ccco1)N(Cc1cccs1)C(=O)Cn1nnc2ccccc21 (stereo not drawn)	–	-3.8	·	–	–
O=c1c2c3c(sc2nc2sc(C4CC4)nn12)CCCC3	–	–	–	88	78
CC(OC(=O)CN1C(=O)NC(C)(C)C1=O)C(=O)c1ccccc1 (stereo not drawn)	–	–	–	–	–
Cc1ccc(C(=O)N2CCN(c3ccc(Cl)cc3)CC2)cc1	–	–	–	–	88
O=C(O)C1C2C=CC(C2)C1C(=O)N1CCOCC1 (stereo not drawn)	·	–	·	·	·
COc1cc(/C=C/C(=O)OCC(=O)N2CCC(Cc3ccccc3)CC2)ccc1O	·	·	–	·	·
Cn1c(SCC(=O)Nc2ccc3c(c2)OCO3)nnc1-c1cnccn1	–	–	–	–	86
CCOC(=O)c1cc2c(=O)n3ccccc3nc2n(CCCOC)c1=NC(=O)c1cccnc1	44.4	·	·	–	–
O=C(NC1CCCCC1)C(c1ccc2ncccc2c1)N(Cc1ccccc1)C(=O)c1cccs1 (stereo not drawn)	–	-4	–	–	–
CC(C)c1ccc(/C=N/Nc2ccc(C(=O)O)cc2)cc1	·	·	–	·	·
O=C(c1cn(-c2ccccc2)nc1-c1ccc(F)cc1)N1CCCCC1	·	·	–	·	·
O=C(NC1CCCCC1)C(c1ccco1)N(Cc1cccs1)C(=O)Cn1nnc2ccccc21 (stereo not drawn)	–	–	–	–	–
COc1ccc(Oc2cn[nH]c2-c2ccc(O)cc2O)cc1	–	-3.5	–	–	–
COc1ccc(OC)c(N(CC(=O)Nc2cccnc2)S(=O)(=O)c2ccc(C)cc2)c1	–	–	–	60	–
O=C(NC1CCCCC1)c1sc(=S)n2c1[nH]c(=O)c1ccccc12	–	-3.03	–	–	–
CCSC1=C(C#N)C(c2ccc3c(c2)OCO3)C2=C(CCCC2=O)N1 (stereo not drawn)	66	–	–	–	–
CCOC(=O)c1cccc(NC(=O)Nc2cc(OC)ccc2OC)c1	–	-3.4	–	–	–
CCOC(=O)C1=C(c2ccccc2)NC(SCC(=O)Nc2ccc(C)cc2)=C(C#N)C1c1ccco1 (stereo not drawn)	–	-4.3	–	–	–
SMILES	NFkB transloc pot	Pyk2 oligo antag	Phagocyt inh	NFkB transloc inh	HUVEC tox IL1B
Cc1ccc(S(=O)(=O)NC(=O)Nc2ccccc2F)cc1	–	–	·	–	–
CC1CN(S(=O)(=O)N(C)C)CCN1S(=O)(=O)N(C)C (stereo not drawn)	–	–	–	–	88
C=CCSc1nnc(-c2ccccc2NC(C)=O)c(=O)[nH]1	–	–	·	–	–
CCCCC1(C)NC(=O)N(CC(=O)Nc2ccc(S(=O)(=O)N3CCOCC3)cc2)C1=O (stereo not drawn)	–	–	–	–	–
CCOC(=O)c1c(C)n(C)c2ccc(OC)c(NC(=O)CN3CCN(Cc4ccccc4)CC3)c12	–	–	·	–	–
O=C(O)CCCC(=O)Nc1cccc(C(F)(F)F)c1	·	–	–	·	·
COc1cc(S(=O)(=O)N2CCCCC2)ccc1NC(=O)c1ccccc1Cl	–	–	·	47	–
O=C(N/N=C/c1ccccc1Cl)c1[nH]c2ccc(Br)cc2c1-c1ccccc1	·	·	–	·	·
O=C(Nc1c(F)cccc1F)c1cnc(N2CCN(c3ccccn3)CC2)c2ccccc12	–	-3.6	–	–	–
CN(c1ccccc1C(=O)Nc1ccc(S(=O)(=O)N2CCCCC2)cc1)S(C)(=O)=O	–	–	–	99	94
COc1ccc(/C(O)=C2/C(=O)C(=O)N(Cc3cccnc3)C2c2ccncc2)cc1F (stereo not drawn)	–	–	·	–	–
CCOC(=O)C[n+]1c(C)sc2ccc(OC)cc21	–	–	–	43	–
Cc1nn(-c2ccccc2)c(C)c1/C=N/NC(=O)c1cc(C(C)(C)C)[nH]n1	–	–	–	–	–
c1ccc(C(c2nnnn2C2CCCC2)N2CCN(c3ccccc3)CC2)cc1 (stereo not drawn)	–	–	·	–	–
N#Cc1c(-c2ccccc2)ccn(Cc2cccc(Cl)c2)c1=O	–	–	·	–	–

Assay outcomes (PubChem)
